Our source for the Potency and activity change, negative = inhibition values is PubChem BioAssay (Tox21).

Records with an inconclusive call do not appear. Where a call stands in place of a potency, no number is given. Activity calls are given as the source filed them. Calls follow the shape of the dose curve; as a rule, active = well fitted curve in the direction sought with a large enough effect in the repeat runs; inconclusive = weak or mixed curves; inactive = no such curve, though single readings can be large; an effect the other way counts as inactive or inconclusive.
Also: nearly all actives have a fitted effect of over 50% in size.

Cytochrome P450 3A4 (Homo sapiens), sequence (P08684 whole entry, looked up): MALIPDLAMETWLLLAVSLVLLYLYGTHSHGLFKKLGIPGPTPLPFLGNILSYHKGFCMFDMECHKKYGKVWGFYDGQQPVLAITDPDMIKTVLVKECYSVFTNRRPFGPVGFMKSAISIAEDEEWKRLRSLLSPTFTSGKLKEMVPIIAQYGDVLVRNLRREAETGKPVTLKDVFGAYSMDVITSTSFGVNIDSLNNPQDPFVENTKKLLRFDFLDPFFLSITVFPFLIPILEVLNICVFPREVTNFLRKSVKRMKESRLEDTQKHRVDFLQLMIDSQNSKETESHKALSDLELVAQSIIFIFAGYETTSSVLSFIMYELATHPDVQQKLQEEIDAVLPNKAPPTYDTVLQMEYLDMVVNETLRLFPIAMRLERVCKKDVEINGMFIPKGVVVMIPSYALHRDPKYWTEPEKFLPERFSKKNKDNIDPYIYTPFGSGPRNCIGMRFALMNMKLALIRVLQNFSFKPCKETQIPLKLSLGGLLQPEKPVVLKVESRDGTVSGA

The target of the first assay is Cytochrome P450 1A2 (Homo sapiens) (UniProt P05177). Kind of assay: Cytochrome P450 Family 1 Subfamily A Member 2 (CYP1A2) small molecule antagonists: luciferase reporter qHTS assay (AID 1671199). The conditions noted are these: P450-Glo CYP1A2 enzyme, luciferin luminescence, 1 h; series mostly up to 53 µM. The essentials: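 Room-temperature CYP1A2 reaction with proluciferin substrate: compounds added from DMSO, 10 min preincubation, NADPH regeneration for 1 h. Luciferin detection reagent then added; luminescence recorded as RLU.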
Cytochrome P450 1A2 (Homo sapiens), sequence (P05177 whole entry, looked up): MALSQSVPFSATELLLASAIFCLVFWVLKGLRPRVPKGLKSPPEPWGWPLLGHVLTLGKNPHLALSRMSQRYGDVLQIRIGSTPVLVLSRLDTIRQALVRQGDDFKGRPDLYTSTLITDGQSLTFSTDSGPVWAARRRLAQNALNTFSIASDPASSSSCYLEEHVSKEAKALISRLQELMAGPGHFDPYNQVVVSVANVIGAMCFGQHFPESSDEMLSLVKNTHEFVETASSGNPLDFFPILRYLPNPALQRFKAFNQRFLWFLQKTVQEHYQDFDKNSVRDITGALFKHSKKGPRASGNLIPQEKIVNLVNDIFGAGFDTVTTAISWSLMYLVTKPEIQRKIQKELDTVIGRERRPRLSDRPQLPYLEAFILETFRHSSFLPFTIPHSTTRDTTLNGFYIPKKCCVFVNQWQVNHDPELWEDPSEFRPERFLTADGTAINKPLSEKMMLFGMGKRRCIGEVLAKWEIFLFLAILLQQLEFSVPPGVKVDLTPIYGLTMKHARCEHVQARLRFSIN
(Reporter assays use an easily measured gene product as a stand-in for the process of interest.)
Take `CC(C)NCCCC1(C(N)=O)c2ccccc2-c2ccccc21`: the Potency result was “inactive”.

`O=C1OC(=O)C2CCCCC12` (centres undefined): the Potency result was “inactive”.

On to `CO[Si](CCCOCC1CO1)(OC)OC` (centres undefined), for which the Potency entry was “inactive”.

Turning to `CCOC(=O)c1ccc(C)cc1`, the Potency result was “inactive”.

`CC(C)NCC(O)c1ccc(NS(C)(=O)=O)cc1` (centres undefined): the Potency entry was “inactive”.

As to `O=c1cc(CO)occ1O`, the Potency entry is “inactive”.

`CCN(CC)CCNC(=O)c1cc(S(C)(=O)=O)ccc1OC`: the Potency result is “inactive”.

As to `N[C@H](C(=O)O)c1ccc(O)cc1`, the Potency result is “inactive”.

In the case of `CCS(=O)(=O)c1ccc(OC)c(C(=O)OC)c1`, the Potency result was “inactive”.

Consider `Cc1sccc1Br`, for which the Potency result was “inactive”.

The target in a further assay is Voltage-gated inwardly rectifying potassium channel KCNH2 (Homo sapiens) (UniProt Q12809). Kind of assay: Human Ether-a-go-go-Related Gene (hERG) channel small molecule antagonists: fluorescence cell-based qHTS assay (AID 1671200). Also: potency is read from the fitted curve at half-maximal effect.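 As to activity change, negative = inhibition: hERG-expressing U2OS cells given a thallium stimulus after FluxOR II dye loading.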 The conditions noted are these: hERG-U2OS cells, FluxOR thallium flux fluorescence; series mostly up to 76.8 µM. The essentials: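 Fluorescence at 540 nm emission (480 nm excitation) was recorded kinetically for 2 min at 1-second intervals once the thallium-containing stimulus reached cells previously loaded with FluxOR II dye.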
Voltage-gated inwardly rectifying potassium channel KCNH2 (Homo sapiens), sequence (Q12809 whole entry, looked up): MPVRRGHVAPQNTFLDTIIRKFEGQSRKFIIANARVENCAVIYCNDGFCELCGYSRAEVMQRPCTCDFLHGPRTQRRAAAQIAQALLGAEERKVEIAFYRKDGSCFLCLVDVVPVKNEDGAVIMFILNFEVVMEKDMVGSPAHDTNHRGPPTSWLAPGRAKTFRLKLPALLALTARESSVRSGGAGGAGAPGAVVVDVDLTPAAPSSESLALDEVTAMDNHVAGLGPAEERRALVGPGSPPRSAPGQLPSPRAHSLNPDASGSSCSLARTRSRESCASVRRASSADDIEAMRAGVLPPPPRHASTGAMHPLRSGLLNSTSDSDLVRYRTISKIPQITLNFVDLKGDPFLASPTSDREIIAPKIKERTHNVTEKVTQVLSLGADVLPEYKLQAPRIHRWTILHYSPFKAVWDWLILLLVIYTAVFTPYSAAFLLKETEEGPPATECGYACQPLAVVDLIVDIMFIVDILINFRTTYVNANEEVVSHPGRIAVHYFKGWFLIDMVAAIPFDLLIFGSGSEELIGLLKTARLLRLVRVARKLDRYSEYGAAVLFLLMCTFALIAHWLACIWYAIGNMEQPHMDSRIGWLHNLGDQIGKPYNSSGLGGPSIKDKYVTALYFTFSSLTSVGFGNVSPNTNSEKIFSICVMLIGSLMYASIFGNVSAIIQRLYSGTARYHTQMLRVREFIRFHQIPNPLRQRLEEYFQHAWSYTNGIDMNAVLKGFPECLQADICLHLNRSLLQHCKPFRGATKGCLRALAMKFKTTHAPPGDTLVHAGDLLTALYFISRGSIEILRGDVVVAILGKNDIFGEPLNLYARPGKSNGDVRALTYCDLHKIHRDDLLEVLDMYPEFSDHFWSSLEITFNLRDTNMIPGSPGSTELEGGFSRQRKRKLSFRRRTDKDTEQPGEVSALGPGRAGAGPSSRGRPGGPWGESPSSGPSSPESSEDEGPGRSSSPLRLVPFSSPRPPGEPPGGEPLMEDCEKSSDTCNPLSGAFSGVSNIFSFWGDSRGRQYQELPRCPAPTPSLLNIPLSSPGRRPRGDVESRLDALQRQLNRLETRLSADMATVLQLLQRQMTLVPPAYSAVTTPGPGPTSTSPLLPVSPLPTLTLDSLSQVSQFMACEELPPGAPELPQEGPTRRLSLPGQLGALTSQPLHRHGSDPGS
Take `C=CCCCCCCCCC=O`: the Potency entry was “inactive”.

For `CC(C)(O)C(=O)c1ccccc1`, the Potency entry is “inactive”.

Consider `CC(=O)CC(C)(C)C1CCCCC1`, for which the Potency result was “inactive”.

On to `CC(C[N+](C)(C)C)OC(N)=O` (centres undefined), for which the Potency result was “inactive”.

On to `O=C1CC2CC1C1CCCC21` (centres undefined), for which the Potency entry is “inactive”.

Regarding `CC(=O)CC(C)C`, the Potency entry was “inactive”.

With `COC(=O)[C@@H](N)Cc1ccc(O)c(O)c1`, the Potency result is “inactive”.

Consider `CC/C=C\CC/C=C/C(OCC)OCC`, for which the Potency entry is “inactive”.

Turning to `O=C(O)CCCl`, the Potency entry is “inactive”.

As to `CC(C)c1cc2c(cc1S(=O)(=O)O)[C@@]1(C)CCC[C@@](C)(C(=O)O)[C@@H]1CC2`, the Potency result was “inactive”.

Regarding `CO[C@]12C[C@@H](COC(=O)c3cncc(Br)c3)CN(C)[C@@H]1Cc1cn(C)c3cccc2c13`, the Potency is 1.07 µM (active).

In the case of `CCn1ccnc1CC1COc2ccccc2O1` (centres undefined), the Potency result was “inactive”.

With `OCCOc1ccc(OCCO)cc1`, the Potency entry is “inactive”.

Consider `COC(=O)c1cc(C(=O)OC)cc(S(=O)(=O)O)c1`, for which the Potency result is “inactive”.

As for `CCCCCCCCCCCCN(CCCCCCCCCCCC)CCCCCCCCCCCC`, the Potency result was “inactive”.

`COC(=O)CCSCCC(=O)OC`: the Potency entry is “inactive”.

`O=[N+]([O-])c1ccc(F)cc1F`: the Potency entry is “inactive”.

Consider `CCO[Si](CCC1CCC2OC2C1)(OCC)OCC` (centres undefined), for which the Potency entry was “inactive”.

On to `CN1N=C(C(N)=O)CCC1=O`, for which the Potency entry was “inactive”.

For the compound `Cc1ccc(Cl)cc1Cl`, the Potency result is “inactive”.

For the compound `C=C(C)C(=O)OCCCCCCCC(C)C`, the Potency result was “inactive”.

The target of a further assay is Cytochrome P450 3A4 (Homo sapiens) (UniProt P08684). The assay is described as follows: Cytochrome P450 Family 3 Subfamily A Member 4 (CYP3A4) small molecule antagonists: luciferase reporter qHTS assay (AID 1671201). Also: potency is read from the fitted curve at half-maximal effect. To be noted: P450-Glo CYP3A4 enzyme, luciferin luminescence, 1 h; series mostly up to 115 µM. The essentials:
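qHTS, 1536-well. CYP3A4 + proluciferin substrate, cpd 10 min RT → NADPH regen 1 h RT → detection reagent 20 min → luminescence (RLU). Ketoconazole positive control.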
For the compound `CC(C)(O)C(=O)c1ccccc1`, the Potency entry was “inactive”.

As for `O=C1OC(=O)C2CCCCC12` (centres undefined), the Potency entry is “inactive”.

Consider `CC(=O)CC(C)(C)C1CCCCC1`, for which the Potency result is “inactive”.

With `O=C1CC2CC1C1CCCC21` (centres undefined), the Potency entry is “inactive”.

On to `CCC=O`, for which the Potency result is “inactive”.

As to `CC(=O)CC(C)C`, the Potency entry is “inactive”.

As to `COC(=O)[C@@H](N)Cc1ccc(O)c(O)c1`, the Potency result is “inactive”.

For `CC/C=C\CC/C=C/C(OCC)OCC`, the Potency was 31.7 µM (active).

Take `CO[Si](CCCOCC1CO1)(OC)OC` (centres undefined): the Potency result was “inactive”.

For `CCOC(=O)c1ccc(C)cc1`, the Potency result was “inactive”.

Consider `NC(CSCC(=O)O)C(=O)O` (centres undefined), for which the Potency entry was “inactive”.

For `CC(C)NCC(O)c1ccc(NS(C)(=O)=O)cc1` (centres undefined), the Potency result is “inactive”.

In the case of `O=c1cc(CO)occ1O`, the Potency result is “inactive”.

As for `CCN(CC)CCNC(=O)c1cc(S(C)(=O)=O)ccc1OC`, the Potency result was “inactive”.

For `N[C@H](C(=O)O)c1ccc(O)cc1`, the activity change, negative = inhibition was -17% [at 23.6 µM] (inactive).

For `O=C(O)CCCl`, the Potency entry is “inactive”.

Regarding `CC(C)c1cc2c(cc1S(=O)(=O)O)[C@@]1(C)CCC[C@@](C)(C(=O)O)[C@@H]1CC2`, the Potency entry is “inactive”.

In the case of `CCn1ccnc1CC1COc2ccccc2O1` (centres undefined), the Potency result is “inactive”.

Turning to `OCCOc1ccc(OCCO)cc1`, the Potency result was “inactive”.

`CCS(=O)(=O)c1ccc(OC)c(C(=O)OC)c1`: the Potency entry was “inactive”.

Turning to `COC(=O)c1cc(C(=O)OC)cc(S(=O)(=O)O)c1`, the Potency result was “inactive”.

On to `Cc1sccc1Br`, for which the Potency entry is “inactive”.

Take `CN1C(=O)N(C)C(O)C1O` (centres undefined): the Potency entry was “inactive”.

With `COC(=O)CCSCCC(=O)OC`, the Potency entry is “inactive”.

Take `O=[N+]([O-])c1ccc(F)cc1F`: the Potency result was “inactive”.

For the compound `CCO[Si](CCC1CCC2OC2C1)(OCC)OCC` (centres undefined), the Potency entry is “inactive”.

With `Cc1ccc(Cl)cc1Cl`, the Potency entry was “inactive”.

For the compound `C=C(C)C(=O)OCCCCCCCC(C)C`, the Potency entry is “inactive”.
